A selection: hits, their analogues and other compounds. The true share with any hit is near 5.7%.
FAS TE block – FAS thioesterase domain inhibitors, primary screen, biochemical, fluorescence intensity, uHTS | Fatty acid synthase (Homo sapiens), P49327 | recombinant FAS-TE, OMFH fluorogenic substrate, fluorescence endpoint | inhibition, % at 15 µM | hit rate 0.67% among 360,000 | AID 602261, 2012;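 active = compounds whose normalised, plate-corrected inhibition of enzyme fluorescence in the single-dose primary screen is 50% or more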;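 also: 0% = DMSO with enzyme and 100% = substrate without enzyme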
rCAG binder – binders of r(CAG) RNA repeats, primary screen, biochemical, fluorescence; r(CAG) RNA repeat, TO-PRO-1 dye displacement fluorescence; inhibition, % at 3 µM; hit rate 1.3% among 370,000; AID 651821, 2012;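 active = inhibition above the plate cutoff, the mean of all test compounds on that plate plus 3 SD, cut at about 35% in these data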;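 also: 0% = DMSO alone and 100% = 100 µM mitoxantrone as full dye displacement; higher means more dye released from RNA so lower well fluorescence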
NR3A LBD binder – binders of NR3A ligand-binding domain, primary screen, biophysical, differential scanning fluorimetry, uHTS; AID 1259313, 2017; NR3A LBD differential scanning fluorimetry, Tm shift; 0% = protein alone, 100% = glycine-bound protein; hit rate 2.5% among 340,000; Tm shift relative to glycine control, % at 25 µM; Glutamate receptor ionotropic, NMDA 3A (GRIN3A) ligand-binding domain;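 active = melting temperature shift of at least 10% of the positive control shift, at one fixed dose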
MPTP block – mitochondrial permeability transition pore inhibitors, primary screen, biochemical, isolated mouse mitochondria, absorbance. Ca2+ swelling absorbance, 30 min. inhibition, % at 10 µM. hit rate 1.4% among 360,000. AID 602449, 2012;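 active = inhibition of 50% or more, scaled per plate between neutral and stimulator controls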;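 also: 0% = DMSO wells given calcium and 100% = 1 mM EGTA wells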
Myeloid diff 2 – induction of myeloid progenitor differentiation, primary screen, cell-based, flow cytometry, MLPCN library; ER-HoxA9 myeloid progenitors, lysozyme-GFP differentiation; calls only at 10 µM; hit rate 1% among 360,000; AID 624256, 2012;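 active = normalized GFP-positive differentiation at or above the plate's own cutoff, the solvent-only control mean plus 3 SD; inconclusive = no clear call, values can overlap the other calls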;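 also: cells exposed to compound for four days before flow analysis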
FAS-TE inh conf – FAS thioesterase domain inhibitors, confirmation, biochemical, fluorescence intensity, single concentration. inhibition, % at 15 µM. shares compounds with FAS TE block. hit rate 45% among 2,300. recombinant FAS-TE, OMFH fluorogenic substrate;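 active = compounds inhibiting the enzyme by at least 50% at 15 µM in any one of the replicates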;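 also: 0% = enzyme with DMSO only and 100% = wells lacking enzyme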
* = called active by the depositor; i = inactive; ? = inconclusive; / = no result given; + = active, no number.

SMILES	FAS TE block	rCAG binder	NR3A LBD binder	MPTP block	Myeloid diff 2	FAS-TE inh conf
c1ccc(-c2nc(-c3ccncc3)no2)cc1	-9	1	-1	-1	i	/
Cc1ccc(S(=O)(=O)N(C)C[C@@H]2Oc3ccc(NC(=O)Nc4cccc5ccccc45)cc3C(=O)N([C@H](C)CO)C[C@H]2C)cc1	67*	22	5	1	i	7
CCOC1=C2[C@H](c3cccc(Cl)c3)N(S(=O)(=O)c3ccc(C)cc3)C[C@H]2n2c(=O)n(-c3ccccc3)c(=O)n2C1	70*	6	/	0	i	21
O=C(Nc1nnc(COc2ccc(F)cc2)s1)Nc1ccccc1F	-1	2	0	7	i	/
COc1ccc(S(=O)(=O)N(C(=O)c2ccncc2)c2ccc3oc4c(c3c2)CCCC4)cc1	60*	4	-1	1	i	25
O=C(COC(=O)c1ccc(Cl)c([N+](=O)[O-])c1)NC1CCCC1	74*	-3	0	0	i	65*
N#Cc1sc(C(N)=O)c(-c2ccccc2)c1-c1ccccc1	-1	-1	-1	2	i	/
CCCSc1nsc(NC(=O)CC)n1	-3	-2	-1	0	i	/
O=C(NN=Cc1ccco1)C(=O)Nc1cccc(C(F)(F)F)c1	/	2	/	/	/	/
C=CCNC(=O)COC(=O)COc1ccc(Cl)cc1	-6	1	0	0	i	/
COC(=O)[C@]12C[C@H](CC(=O)NCc3cccc4ccccc34)C(=O)N(Cc3ccc(Cl)cc3Cl)C1=C[C@H](C1CCCC1)O[C@@H]2C	/	7	/	/	/	/
Cc1ccccc1-c1cc(=O)c2ccccc2o1	-3	2	-3	0	i	/
CC(C)C[C@@H](CCCc1ccccc1)CCC(=O)N(c1ccccc1)c1ccccc1	/	2	/	/	/	/
Nc1ccc(C(=O)OCC(=O)N2c3ccccc3Sc3ccccc32)cc1[N+](=O)[O-]	66*	5	0	2	i	24
O=C(Sc1nnc(-c2ccccc2)o1)N1c2ccccc2Sc2ccccc21	60*	2	-10	-1	i	28*
COc1ccc(-c2cc(C(=O)Nc3cc(S(=O)(=O)N4CCOCC4)ccc3N3CCOCC3)c3ccccc3n2)cc1	82*	7	1	1	i	28
COc1cc(/C=C2\SC(=Nc3cccnc3)NC2=O)cc(OC)c1OC	-5	2	-1	0	i	/
CN(Cc1ccccc1)C(=O)c1ccc(NC(=O)Cc2ccc(NC(=O)C3CCN(S(=O)(=O)c4cccc([N+](=O)[O-])c4)CC3)cc2)cc1	68*	15	6	2	i	19
Cc1ccc2c(c1)c1c(n2CC(O)CNC(CO)(CO)CO)CCCC1 (stereo not drawn)	-7	0	0	-2	i	/
CN(C(=O)c1cccc(NC(=O)Cc2ccc(NC(=O)C3CCN(S(=O)(=O)c4cccc([N+](=O)[O-])c4)CC3)cc2)c1)C1CCCC1	59*	17	9	3	i	25
COc1ccc(N2CCN(C(=O)c3cc([N+](=O)[O-])ccc3N3CCN(CCO)CC3)CC2)cc1	39	-5	-2	-1	i	/
CCc1ccc(OCC(=O)c2c(O)c3ccccc3oc2=O)cc1	-2	13	1	-1	i	/
COc1ccc(-c2c(C#N)sc(C(N)=O)c2-c2ccc(OC)cc2)cc1	60*	-1	-1	9	i	47
O=C(NC1CCCC1)C(c1c[nH]c2ccccc12)N(C(=O)Cn1nnc(-c2ccc(Cl)cc2)n1)c1ccccc1 (stereo not drawn)	64*	14	-1	2	i	30
CC(=O)NC(=O)Nc1sc(=S)n(C)c1C	-1	1	-1	-2	i	/
SMILES	FAS TE block	rCAG binder	NR3A LBD binder	MPTP block	Myeloid diff 2	FAS-TE inh conf
Cc1ccc(OCC(=O)Nc2ccc3c(c2)nc2n3CCOC2)cc1	-3	1	0	2	i	/
C[C@@H]1CCN(C2CC2)S(=O)(=O)c2ccc(N3CC[C@@H](O)C3)cc2O1	/	2	/	/	/	/
Cc1cccc(N2C(=O)CC(Sc3nc(-c4ccccc4)c4cc(Cl)ccc4n3)C2=O)c1 (stereo not drawn)	66*	8	1	1	i	28
CC(=O)N1N=C(c2cccc([N+](=O)[O-])c2)OC1c1cccc(Br)c1 (stereo not drawn)	54*	0	5	0	i	60*
O=C(CCC(=O)Nc1ccc(Br)cc1)N/N=C/c1ccccc1O	11	8	-14	2	i	/
O=C(COc1cc([N+](=O)[O-])cc2cccnc12)NCCC1=CCCCC1	83*	-3	1	-2	i	87*
COc1cccc(C(Nc2ccccn2)c2c(NC(=O)c3ccco3)sc(C)c2C)c1 (stereo not drawn)	54*	5	-3	0	i	11
CC(OC(=O)c1cccc([N+](=O)[O-])c1)C(=O)NCc1ccc2c(c1)OCO2 (stereo not drawn)	10	-1	-1	0	i	/
O=C(Cc1cccc(C(F)(F)F)c1)OCN1C(=O)c2ccccc2C1=O	51*	-5	2	2	i	46*
O=S(=O)(c1ccccc1)N1N=C(c2cccs2)CC1c1cccc(O)c1 (stereo not drawn)	7	10	-2	0	i	/
Cc1cccc(/C=N/n2c(-c3cc(-c4ccccc4)n[nH]3)n[nH]c2=S)c1	3	23	-2	2	i	/
Cc1ccc2c(c1)[C@H]1[C@H](CO2)[C@H](c2ccccc2)[C@]2(C)C(=O)Nc3cc(F)ccc3C(=O)N12	54*	11	-1	-1	i	21
COC(=O)c1sc(-c2ccccc2)cc1NC(=O)C1CC1	26	0	1	4	i	/
CN1CCN(C(=O)C2CCCN(S(=O)(=O)c3ccc(F)cc3)C2)CC1 (stereo not drawn)	-5	0	-4	-1	i	/

Source: PubChem BioAssay
